# About 21,000 targets were measured; listed, in parts, are those with the largest changes and a random draw of the rest.
# Compound: Cc1cc(ccc1-c1ccccc1)C(=O)N1CCCN(CC1)C(=O)CCl [compound 10]
# Assay: probe-labelled cysteine peptide fold change vs DMSO (competition) (log2 fold change); higher = less target engagement (more negative = stronger competition)
# Settings: 10 µM; THP-1; incubation time: 4 h
# 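Further: competitive profiling in live THP-1 cells: cysteine peptides tagged with an iodoacetamide desthiobiotin (IA-DTB) probe, intensity after compound treatment relative to DMSO-treated cells.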
row,Target,probe-labelled cysteine peptide fold change
1,GNAI2_P04899_326_EIYTHFTCATDTK (UniProt P04899),0.0663
2,GDAP2_Q9NXN4_148_TAAESSLYSCYR (UniProt Q9NXN4),-0.0153
3,HEATR3_Q7Z4Q2_57_ECACAGLAR (UniProt Q7Z4Q2),-1.43
4,HDHD5_Q9BXW7_392_DLCFSPGLMEASHVVNDVNEAVQLVFRK (UniProt Q9BXW7),-0.183
5,GTF2I_P78347_475_MVDQLFCK (UniProt P78347),-0.213
6,GCLM_P48507_35+46_CPSTHSEELHDCIQK (UniProt P48507),-0.112
7,GNB1_P62873_294_LLLAGYDDFNCNVWDALK (UniProt P62873),0.0699
8,GRN_P28799_178_CITPTGTHPLAK (UniProt P28799),-0.279
9,GTPBP3_Q969Y2_188_QLDGELGHLCR (UniProt Q969Y2),-0.0966
10,FSCN1_Q16658_226_VAFRDCEGR (UniProt Q16658),-0.244
11,HINT1_P49773_38_CLAFHDISPQAPTHFLVIPK (UniProt P49773),0.0727
12,GTF3C4_Q9UKN8_376_CVPLYHPYQK (UniProt Q9UKN8),0.0788
13,HERC4_Q5GLZ8_58+60_HTVFVLDDGTVYTCGCNDLGQLGHEK (UniProt Q5GLZ8),-0.0133
14,GATM_P50440_131_KAVAEIEEMCNILK (UniProt P50440),-0.0751
15,GATD1_Q8NB37_94_YHALLIPSCPGALTDLASSGSLAR (UniProt Q8NB37),0.0159
16,HDAC6_Q9UBN7_539_PATEAELLTCHSAEYVGHLR (UniProt Q9UBN7),-0.137

# — the supplement of paper PMC12067093, “Discovery and optimisation of a covalent ligand for TRIM25 and its application to targeted protein ubiquitination” (Chemical Science, 2025)
